# The panel holds about 79,000 compounds, 15% with a hit somewhere; the sample as a whole holds those more often. Values without a mark were called inactive. Activity calls are given as the source filed them. Cut-off read from the data, not from the text of the source: active = growth inhibition above about 70%; inactive = the rest.
# Assay: NCI Yeast Anticancer Drug Screen. Data for the sgs1 mgt1 strain (AID 161);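 note: 0% = growth of cultures given vehicle only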
# Details: S. cerevisiae sgs1 mgt1 strain, at 50.0 µM, stronger effect = higher value
# Outline: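 Yeast cells carrying a defined DNA-repair defect were exposed to test compounds. Growth inhibition was measured relative to vehicle-treated controls.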
row,SMILES,growth inhibition
1,COC(=O)c1ccc(NN)cc1,36.1%
2,O=[N+]([O-])c1ccc(-c2nc3c(o2)CCC3)cc1,6.4%
3,Cc1ccc(S(=O)(=O)N/N=C(\C=C\c2ccccc2)c2ccccc2)cc1,59.5%
4,[N-]=[N+]=NC1=CC(=O)c2cccc3cccc1c23,87.6% (active)
5,CCOc1ccc2nc3cc(Cl)ccc3[n+](C)c2c1,82.8% (active)
6,Cc1ccc(C(c2ccc(N(C)C)cc2)c2ccc(N(C)C)cc2)cc1,93.8% (active)
7,O=[N+]([O-])c1ccc2c(c1)[n+]([O-])c1[nH]c3ccccc3c1[n+]2[O-] (tested in a mixture with another compound),82.9% (active)
8,C/C(=N\NC(=S)N1CCCCCC1)c1cccc2cccnc12,97.6% (active)
9,CC(C)c1cc(O)c(C(C)(C)C)cc1Cl,77.3% (active)
10,CN(C)c1ccc(/C=C(/NC(=O)c2ccccc2)c2nc3ccc(Cl)cc3[nH]2)cc1,67.2%
11,CC(C)(C)c1ccc2c(c1)C(O)(c1ccccc1)C1OC1(C(C)(C)C)C2=O (stereo not given),79.3% (active)
12,CCCCCCCCCCCCOP(=O)(N1CC1(C)C)N1CC1(C)C (stereo not given),82.8% (active)
13,Cc1ccc(C(=O)CC(N)C(=O)O)cc1 (stereo not given),-3.05%
14,COC(=O)CCC(=O)NCCc1ccc2c([nH]c3ccccc32)c1C,71.2% (active)
15,Nc1ccc(C(=O)N/C(=C\C=C\c2ccco2)c2nc3c4c(ccc3[nH]2)C(=O)c2ccccc2C4=O)cc1,74.8% (active)
16,Oc1ccc(CCCCCc2ccc(O)cc2)cc1,99.7% (active)
17,O=C(O)C1C(C(=O)O)C2C(=O)C=CC1N2Cc1ccccc1 (stereo not given),78.5% (active)
18,CC1(C)CC(=O)C(c2ccccc2[N+](=O)[O-])=C(O)C1,69.6%
19,ON(Cc1ccccc1)C(=S)c1ccccc1,91.5% (active)
20,CCCCC(O)(c1ccc2nc(NC(=O)OC)[nH]c2c1)c1cccs1 (stereo not given),49.5%

row,SMILES,growth inhibition
1,O=C(O)CC/C(=N\Nc1ccccc1)C(=O)O,97.4% (active)
2,CC(C)(c1ccc(OC#N)cc1)c1ccc(OC#N)cc1,79.5% (active)
3,C=CC(C)(CCC=C(C)C)OC(=O)Nc1ccccc1 (stereo not given),16.1%
4,Cc1ccc(Cc2nc(=S)[nH][nH]2)cc1,-2.75%
5,Cc1c(Cl)c(S(N)(=O)=O)cc2c1NC=NS2(=O)=O,-26.1%
6,O=C(c1cccnc1)N(C1CCCCC1)C1CCCCC1,3.4%
7,COc1cc(NCC(C)(O)CN2CCC(C)CC2C)c2ncccc2c1 (stereo not given),77% (active)
8,O=C1C=CC(=Nc2cccc3c2-c2ccccc2C3)O1,99.7% (active)
9,CC(O)c1c2c(cc3c1CC1(C3)Cc3cc4c(c(C(C)O)c3C1)CCC4)CCC2 (stereo not given),85.9% (active)
10,CCCCCCCCCCCCCCCC[N+](C)(C)CCl,82.2% (active)
11,CCCCC(CC)CNc1ncnc2c1cnn2C (stereo not given),91.7% (active)
12,O=C1NN(C2=NNC3(C(=O)N2)c2ccccc2-c2ccccc23)C(c2ccccc2)=N/C1=C/c1ccc(Cl)cc1,-13.5%
13,CCCCc1ccc2nccc(N/N=C/c3ccc(OC)c4ccccc34)c2c1,76.7% (active)
14,CC(C)(C[NH-])C[NH-].[Cl][Pt+2]([Cl])([Cl])[Cl],86.5% (active)
15,O=C(O)C1(Cc2ccc3c(c2)CCC3)Cc2ccccc2C1,88.5% (active)
16,CCN(CC)C(C)(C)C(=O)/C=C/c1ccc(Cl)cc1,24.9%
17,CCc1ccccc1NC(=O)C(=O)C(C#N)c1c(Cl)cccc1Cl (stereo not given),20.7%
18,COc1c(OC)c(C2(O)C(=O)N(C)c3ccccc32)c(OC)c(OC)c1C1(O)C(=O)N(C)c2ccccc21 (stereo not given),-4.9%
19,Nc1ccc2ccccc2c1N=Cc1ccccc1[N+](=O)[O-],96.8% (active)
20,O=[N+]([O-])C1=Cc2cc(Cl)ccc2OC1c1cccc2ccccc12 (stereo not given),84.2% (active)

# Assay: NCI Yeast Anticancer Drug Screen. Data for the cln2 rad14 strain (AID 165);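 note: 0% = growth equal to vehicle treated cultures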
# Details: S. cerevisiae cln2 rad14 strain, at 5.0 µM (retest, dose inferred, filed as 0.5), stronger effect = higher value
# Outline: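 Readout is yeast growth inhibition versus vehicle-treated controls, using a strain with cln2 and rad14 alterations exposed to compound.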
row,SMILES,growth inhibition
1,COC(=O)c1ccc(NN)cc1,3%
2,O=[N+]([O-])c1ccc(-c2nc3c(o2)CCC3)cc1,-57%
3,Cc1ccc(S(=O)(=O)N/N=C(\C=C\c2ccccc2)c2ccccc2)cc1,-19%
4,[N-]=[N+]=NC1=CC(=O)c2cccc3cccc1c23,47%
5,CCOc1ccc2nc3cc(Cl)ccc3[n+](C)c2c1,10%
6,Cc1ccc(C(c2ccc(N(C)C)cc2)c2ccc(N(C)C)cc2)cc1,78% (active)
7,O=[N+]([O-])c1ccc2c(c1)[n+]([O-])c1[nH]c3ccccc3c1[n+]2[O-] (tested in a mixture with another compound),48%
8,C/C(=N\NC(=S)N1CCCCCC1)c1cccc2cccnc12,-19%
9,CC(C)c1cc(O)c(C(C)(C)C)cc1Cl,4%
10,CN(C)c1ccc(/C=C(/NC(=O)c2ccccc2)c2nc3ccc(Cl)cc3[nH]2)cc1,16%
11,CC(C)(C)c1ccc2c(c1)C(O)(c1ccccc1)C1OC1(C(C)(C)C)C2=O (stereo not given),4%
12,CCCCCCCCCCCCOP(=O)(N1CC1(C)C)N1CC1(C)C (stereo not given),16%
13,Cc1ccc(C(=O)CC(N)C(=O)O)cc1 (stereo not given),2%
14,COC(=O)CCC(=O)NCCc1ccc2c([nH]c3ccccc32)c1C,5%
15,Nc1ccc(C(=O)N/C(=C\C=C\c2ccco2)c2nc3c4c(ccc3[nH]2)C(=O)c2ccccc2C4=O)cc1,0%
16,Oc1ccc(CCCCCc2ccc(O)cc2)cc1,1%
17,O=C(O)C1C(C(=O)O)C2C(=O)C=CC1N2Cc1ccccc1 (stereo not given),-8%
18,CC1(C)CC(=O)C(c2ccccc2[N+](=O)[O-])=C(O)C1,5%
19,ON(Cc1ccccc1)C(=S)c1ccccc1,1%
20,CCCCC(O)(c1ccc2nc(NC(=O)OC)[nH]c2c1)c1cccs1 (stereo not given),-15%

row,SMILES,growth inhibition
1,O=C(O)CC/C(=N\Nc1ccccc1)C(=O)O,6%
2,CC(C)(c1ccc(OC#N)cc1)c1ccc(OC#N)cc1,23%
3,C=CC(C)(CCC=C(C)C)OC(=O)Nc1ccccc1 (stereo not given),-2%
4,Cc1ccc(Cc2nc(=S)[nH][nH]2)cc1,1%
5,Cc1c(Cl)c(S(N)(=O)=O)cc2c1NC=NS2(=O)=O,7%
6,O=C(c1cccnc1)N(C1CCCCC1)C1CCCCC1,1%
7,COc1cc(NCC(C)(O)CN2CCC(C)CC2C)c2ncccc2c1 (stereo not given),13%
8,O=C1C=CC(=Nc2cccc3c2-c2ccccc2C3)O1,88% (active)
9,CC(O)c1c2c(cc3c1CC1(C3)Cc3cc4c(c(C(C)O)c3C1)CCC4)CCC2 (stereo not given),1%
10,CCCCCCCCCCCCCCCC[N+](C)(C)CCl,99% (active)
11,CCCCC(CC)CNc1ncnc2c1cnn2C (stereo not given),-10%
12,O=C1NN(C2=NNC3(C(=O)N2)c2ccccc2-c2ccccc23)C(c2ccccc2)=N/C1=C/c1ccc(Cl)cc1,-10%
13,CCCCc1ccc2nccc(N/N=C/c3ccc(OC)c4ccccc34)c2c1,-2%
14,CC(C)(C[NH-])C[NH-].[Cl][Pt+2]([Cl])([Cl])[Cl],79% (active)
15,O=C(O)C1(Cc2ccc3c(c2)CCC3)Cc2ccccc2C1,5%
16,CCN(CC)C(C)(C)C(=O)/C=C/c1ccc(Cl)cc1,-9%
17,CCc1ccccc1NC(=O)C(=O)C(C#N)c1c(Cl)cccc1Cl (stereo not given),-6%
18,COc1c(OC)c(C2(O)C(=O)N(C)c3ccccc32)c(OC)c(OC)c1C1(O)C(=O)N(C)c2ccccc21 (stereo not given),-10%
19,Nc1ccc2ccccc2c1N=Cc1ccccc1[N+](=O)[O-],-9%
20,O=[N+]([O-])C1=Cc2cc(Cl)ccc2OC1c1cccc2ccccc12 (stereo not given),97% (active)
